Several values for one entry are separate records, joined by “and”; a condition that tells them apart may be missing. Equal values may be shown once. This is part of a sample that, as a whole, favours compounds with a hit. Of some 79,000 tested, about 15% had one in any assay. A structure can be active in one record and inactive in another. Activity calls are given as the source filed them. Cut-off read from the data, not from the text of the source: active = growth inhibition above about 70%; inactive = the rest.

The test can be described thus: NCI Yeast Anticancer Drug Screen. Data for the mec2-1 strain (AID 157). To be noted: S. cerevisiae mec2-1 strain, at 5.0 µM (retest, dose inferred, filed as 0.5), stronger effect = higher value. In short, it runs like this:
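Using mec2-1 yeast: add compound, measure growth, express inhibition versus vehicle-treated cultures.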
On to `CCCCCCCc1c(Cl)nc(Cl)nc1Cl`, for which the growth inhibition was 12% (inactive).

Consider `O=C1/C(=C/c2ccc(Cl)cc2)CNC/C1=C\c1ccc(Cl)cc1`, for which the growth inhibition was 76% (active) and 48% (inactive).

With `O=C1C(Cl)=C(N2CCN(C3=C(Cl)C(=O)c4ccccc4C3=O)CC2)C(=O)c2ccccc21`, the growth inhibition is 8% (inactive).

In the case of `O=C1c2ccccc2-n2c1nc1ccccc1c2=O`, the growth inhibition is 14% (inactive).

In the case of `Nc1ccc(Cn2ccc3c4c(N)nc(N)nc4ccc32)cc1`, the growth inhibition is 29% (inactive).

As to `Nc1nc(N)c2c(Cl)c(CNc3ccc(Cl)c(Cl)c3)ccc2n1`, the growth inhibition is 97% (active).

Consider `Cc1cc(NCCCCCCCNc2cc(C)nc3cc([N+](=O)[O-])ccc23)c2ccc([N+](=O)[O-])cc2n1`, for which the growth inhibition was 15% (inactive).

For the molecule `CCCCCCCCCCCCCCCCCC(=O)NCCO`, the growth inhibition is -1% (inactive).
